Measurements published in PubChem BioAssay (Tox21).
Results filed as inconclusive are left out. Where a call stands in place of a potency, no number is given. Values without a mark were called inactive. Active and inactive are the calls of the source. The call rests on the fitted dose curve; in most records, active means well fitted activation curve with a large enough effect in the repeat runs; inconclusive means weak or mixed curves; inactive means flat fitted curve, though single readings scatter.

Test: A CellTox Green Cytotoxicity Assay to monitor cytotoxicity in HEK293 cells - 32 hour (AID 1224881); further: nearly all actives have a fitted effect of over 40% in size
Conditions: CellTox Green fluorescence; series mostly up to 76.8 µM
Excerpt: National Center for Advancing Translational Sciences [NCATS]
NIH Chemical Genomics Center [NCGC]
U.S. Environmental Protection Agency [EPA]
National Institutes of Environmental Health Sciences [NIEHS]
National Toxicology Program [NTP]
Cell-based models are critical for drug discovery. Determining the natural cytotoxic effects resulting from test compounds is an essential research activity. A CellTox Green Cytotoxicity Assay to monitor cytotoxicity in real time of continues cell culture during 40 hours of the compound treatment was used to screen Tox21 10K library compounds in Hek293 cells. CellTox Green Cytotoxicity Assay is a nonlytic, homogeneous, biofluorescent method to measure cytotoxicity in cell culture after experimental manipulation. The assay system uses a proprietary asymmetric cyanine dye that is excluded from viable cells but preferentially stains the dead cell's DNA. […] Viable cells produce no appreciable increases in fluorescence. Therefore, the fluorescence signal produced by the binding interaction with dead cell DNA is proportional to cytotoxicity.
The mixture of Hek293 cell suspension and reagents were dispensed at 600cells/6 ul/well in 1536-well tissue culture treated black solid bottom plates using a Multidrop dispenser. After the assay plates were incubated at a 37 C/5% CO2 incubator for 5 hours, 23 nL of compounds dissolved in DMSO, positive and negative controls was transferred to the assay plate by a pintool work station. The plates were incubated at 37 C for 40 hours. The fluorescence intensity were measured at 0h, 8h, 16h, 24h, 32h and 40h time points using ViewLux plate reader during compound treatment.
Potency means the concentration at half of the fitted maximal effect.

Compound | Potency | cytotoxicity increase
O=Cc1ccc(C(=O)O)cc1 | inactive | 
CCCCCCCOC(C)=O | inactive | 
C=CCN1CCc2nc(N)sc2CC1 | inactive | 
Cc1cc(=O)oc2cc(O[C@@H]3SC[C@@H](O)[C@H](O)[C@H]3O)ccc12 | inactive | 
N=C(N)N | inactive | 
CCN1CCN(C(=O)N[C@@H](C(=O)N[C@@H]2C(=O)N3C(C(=O)O)=C(CSc4nnnn4C)CS[C@H]23)c2ccc(O)cc2)C(=O)C1=O | inactive | 
CCC(C)(C)C | inactive | 
COc1ccc(Cl)cc1C | inactive | 
O=C(O)Cc1ccccc1Oc1ccc(Cl)cc1Cl | inactive | 
CO/N=C(\C(=O)O)c1csc(NC(=O)CCl)n1 | inactive | 
N[C@H]1C(O)O[C@H](CO)[C@@H](O)[C@@H]1O (stereo not given in full) | inactive | 
O=C[C@@H](O)[C@H](O)[C@H](O)CO | inactive | 
CCCCCC(CC)OC(=O)CCCOc1ccc(Cl)cc1Cl (stereo not given) | inactive | 
CC(C)(C)C(=O)CCc1ccc(Cl)cc1 | inactive | 
CCCCCCCCCCCC(C)=O | inactive | 
CCOc1ccccc1OCCN[C@H](C)Cc1ccc(OC)c(S(N)(=O)=O)c1 | inactive | 
C=CCCCCCCCCOC(C)=O | inactive | 
Cc1ccc(O)c(C(=O)c2ccccc2)c1 | inactive | 
C[Si](C)(C)O[Si](O)(O)O | inactive | 
O=C(O)P(=O)(O)O | inactive | 

Compound | Potency | cytotoxicity increase
COC(=O)/C=C(\C)CCC=C(C)C | inactive | 
C/C=C/C(=O)CCCC | inactive | 
Clc1cc(Cl)c(Cl)c(Cl)c1Cl | inactive | 
CC(=O)c1c(C)cc(C(C)(C)C)cc1C | 24.5 µM (active) | 
CC(C)OC(=O)C(C(=O)OC(C)C)=C1SC=CS1 | inactive | 
COC(=O)C(c1ccccc1Cl)N1CCc2sccc2C1 (stereo not given) | inactive | 
CCC(C)SSC(C)CC (stereo not given) | inactive | 
O=c1[nH]c(=O)c2cn[nH]c2[nH]1 | inactive | 
CCNC(=O)C(C)OC(=O)Nc1ccccc1 (stereo not given) | inactive | 
CCCCCCCCCCCCCCCC(=O)OC |  | -5.35% [at 15.8 µM]
N=C(N)S(=O)O | inactive | 
CCOC(=O)CC | inactive | 
O=c1c(O)c(O)c1=O | inactive | 
O=C(O)COc1ccc2ccccc2c1 | inactive | 
Cc1ccc(S(=O)(=O)NC(=O)NN2CC3CCCC3C2)cc1 (stereo not given) | inactive | 
C[n+]1ccccc1/C=N/O | inactive | 
O=CN1CCCCC1 | inactive | 
O=C(c1ccccc1)c1cccc(O)c1 | inactive | 
CN(C)CCc1c[nH]c2ccc(CS(=O)(=O)N3CCCC3)cc12 | inactive | 
C[C@@H](CN1CC(=O)NC(=O)C1)N1CC(=O)NC(=O)C1 | inactive | 
